Test [1] is described as follows: A549 cell viability effects, profiling panel, calcein-AM fluorescence, 48 h, basal (AID 1162). Note: test concentration not given here. The conditions noted are these: higher = more signal.
Test [2] can be described thus: adipocyte viability effects, profiling panel, cell-based, 3T3-L1 adipocytes, calcein-AM fluorescence, 48 h, basal (AID 1163). Note: test concentration not given here. The settings on record: 3T3-L1 adipocytes viability, higher = more signal.
Test [3] can be described thus: HepG2 cell viability effects, profiling panel, calcein-AM fluorescence, 48 h, basal (AID 1164). Note: test concentration not given here. The conditions noted are these: higher = more signal.
A short description of test [4]: MM1S cell viability effects, profiling panel, calcein-AM fluorescence, 48 h, basal (AID 1165).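 Note: viability of MM1S multiple myeloma cells under basal unstimulated conditions; test concentration not given here.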 The settings on record: higher = more signal.
Test [5] in a line: basal RPMI8226 viability, no added stimulus, profiling panel, cell-based, calcein-AM fluorescence, 48 h, PK04 Diversity Set (AID 1166).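 Note: cells grown under basal conditions without added stimulus; test concentration not given here.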 The conditions noted are these: RPMI8226 myeloma viability, higher = more signal.
Test [6] is described as follows: basal HepG2 mitochondrial membrane potential changes, profiling panel, cell-based, JC-1 fluorescence, 24 h, 100 nL compound (AID 1167). Note: test concentration not given here. The settings on record: higher = more signal.
The nature of test [7]: basal 3T3-L1 adipocyte mitochondrial potential changes, profiling panel, cell-based, JC-1 fluorescence, 3T3-L1 adipocytes, 24 h, 100 nL compound (AID 1168). Note: test concentration not given here. The conditions noted are these: JC-1 mitochondrial fluorescence, higher = more signal, called active from +8 up or from −8 down.
Test [8] in a line: basal RPMI8226 mitochondrial membrane potential changes, profiling panel, cell-based, JC-1 fluorescence, 24 h, 100 nL compound (AID 1169). Note: test concentration not given here. The conditions noted are these: RPMI8226 myeloma, JC-1 mitochondrial potential fluorescence, higher = more signal.
A short description of test [9]: basal MM1S mitochondrial membrane potential changes, profiling panel, cell-based, JC-1 fluorescence, 24 h, 100 nL compound (AID 1170). Note: test concentration not given here. The settings on record: higher = more signal.
Test [10] in a line: A549 lung cancer cell viability effects, profiling panel, resazurin fluorescence, 24 h, PK04 Diversity Set (AID 1171). Note: test concentration not given here. The conditions noted are these: higher = more signal, called active from +8 up or from −8 down. A general note: Resazurin is reduced to fluorescent resorufin, in cell work by metabolically active cells.
A short description of test [11]: HepG2 liver cancer cell viability effects, profiling panel, resazurin fluorescence, 24 h, PK04 Diversity Set (AID 1172). Note: test concentration not given here. The conditions noted are these: higher = more signal.
Test [12] in a line: basal S. cerevisiae growth modulation, no modifier, primary screen, OD600, strain BY4716, 24 h, basal condition (AID 1173). The settings on record: OD600, 24 h, higher = more signal, called active from +8 up or from −8 down.
Test [13] can be described thus: MM1S myeloma cell viability, profiling panel, resazurin fluorescence, basal, 24 h, PK04 Diversity Set (AID 1174).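 Note: MM1S multiple myeloma cell line; test concentration not given here.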 The settings on record: higher = more signal, called active from +8 up or from −8 down.
Test [14] has as its target Dihydroorotate dehydrogenase (quinone), mitochondrial (Plasmodium falciparum (isolate 3D7)) (UniProt Q08210). Description: PfDHODH enzyme inhibitors, primary screen, biochemical, C-terminal His tag, absorbance 600 nm (AID 1175).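 Note: recombinant parasite enzyme with a five histidine tag at its C terminus; test concentration not given here.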 The conditions noted are these: DCIP absorbance 600 nm, higher = more signal, called active from +8 up or from −8 down.
Test [15] can be described thus: P. aeruginosa biofilm formation inhibitors, primary screen, strain PAO1, LB-PBS medium, absorbance 600 nm (AID 1176). Note: test concentration not given here. The settings on record: P. aeruginosa PAO1 growth/biofilm, A600, 12 h; higher = more signal.
The nature of test [16]: S. cerevisiae RM11-1a growth modifiers, primary screen, strain RM11-1a, OD600, basal, 24 h (AID 1177).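 Note: cultures grown under basal conditions with no added stressor; test concentration not given here.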 The conditions noted are these: OD600, 24 h, higher = more signal, called active from +8 up or from −8 down.
The nature of test [17]: E. coli acrAB mutant growth effects, primary screen, E. coli filamentation inducers, strain DRC39, OD650, 24 h (AID 1178).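 Note: growth measured as culture turbidity by optical density at 650 nm; test concentration not given here.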 The conditions noted are these: higher = more signal, called active from +8 up or from −8 down.
The nature of test [18]: E. coli acrAB mutant growth effects, primary screen, E. coli filamentation inducers, strain DRC39, OD650, 48 h (AID 1179).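 Note: screen aims at cell division blockers that make cells filament.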 The settings on record: E. coli DRC39 delta-acrAB growth, higher = more signal, called active from +8 up or from −8 down.
Test [19] is described as follows: RPMI8226 myeloma cell viability, profiling panel, resazurin fluorescence, basal, 24 h, PK04 Diversity Set (AID 1180).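 Note: RPMI8826 multiple myeloma cell line at 5000 cells per well; test concentration not given here.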 The conditions noted are these: higher = more signal.
Test [20] deals with E3 ubiquitin-protein ligase XIAP (Homo sapiens) (UniProt P98170). Briefly: XIAP binders, primary screen, biophysical, small-molecule microarray, fluorescence 635 nm (AID 1181).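 Note: score merges 667 nm emission and signal to noise over triplicate slides.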 The settings on record: small-molecule microarray binding, higher = more signal.

The source made the active and inactive calls. Unless noted, the rule behind the calls is not given here.

Chain of Dihydroorotate dehydrogenase (quinone), mitochondrial (Plasmodium falciparum (isolate 3D7)) (Q08210 whole entry, looked up): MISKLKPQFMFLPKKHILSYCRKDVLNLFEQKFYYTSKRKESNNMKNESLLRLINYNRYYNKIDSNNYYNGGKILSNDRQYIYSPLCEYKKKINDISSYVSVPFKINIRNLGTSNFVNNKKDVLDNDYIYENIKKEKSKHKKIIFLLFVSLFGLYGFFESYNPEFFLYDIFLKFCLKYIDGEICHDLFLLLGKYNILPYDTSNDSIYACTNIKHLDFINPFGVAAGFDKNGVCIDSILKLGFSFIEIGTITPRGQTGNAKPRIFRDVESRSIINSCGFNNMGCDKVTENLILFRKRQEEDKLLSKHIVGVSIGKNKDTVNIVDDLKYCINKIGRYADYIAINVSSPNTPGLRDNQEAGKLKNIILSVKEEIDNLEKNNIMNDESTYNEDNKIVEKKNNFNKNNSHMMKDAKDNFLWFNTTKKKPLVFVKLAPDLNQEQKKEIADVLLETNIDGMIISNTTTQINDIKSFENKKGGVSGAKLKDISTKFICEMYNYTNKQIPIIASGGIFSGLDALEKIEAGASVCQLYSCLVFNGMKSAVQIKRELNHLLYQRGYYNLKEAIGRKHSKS
Chain of E3 ubiquitin-protein ligase XIAP (Homo sapiens) (P98170 whole entry, looked up): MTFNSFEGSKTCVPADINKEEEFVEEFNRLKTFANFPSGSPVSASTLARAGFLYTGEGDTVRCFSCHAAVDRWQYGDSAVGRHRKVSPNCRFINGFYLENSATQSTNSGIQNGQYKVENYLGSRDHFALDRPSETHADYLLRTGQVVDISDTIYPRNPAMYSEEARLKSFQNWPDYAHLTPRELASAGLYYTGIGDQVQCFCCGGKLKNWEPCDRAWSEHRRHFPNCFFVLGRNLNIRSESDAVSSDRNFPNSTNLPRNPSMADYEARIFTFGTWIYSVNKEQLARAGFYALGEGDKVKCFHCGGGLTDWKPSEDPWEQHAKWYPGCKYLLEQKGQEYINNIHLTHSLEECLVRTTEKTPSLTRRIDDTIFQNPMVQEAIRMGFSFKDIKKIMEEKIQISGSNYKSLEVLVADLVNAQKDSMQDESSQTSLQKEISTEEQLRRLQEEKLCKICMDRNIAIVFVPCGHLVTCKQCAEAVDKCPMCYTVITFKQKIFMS

For `COc1ccc(C#Cc2ccc3c(c2)[C@]2(C(=O)N3)[C@H](c3ccc(O)cc3)N3[C@H](c4ccccc4)[C@H](c4ccccc4)OC(=O)[C@H]3[C@@H]2C(=O)Nc2nc3ccccc3s2)cc1`, the z-score is 0.453 in [1]; 1.89 in test [2]; -0.0578 in test [3]; -1.4 in test [4]; -2.6 in test [5]; -2.28 in test [6]. Further, the z-score was 0.0579 (inactive) in test [7]; -0.429 in test [8]; 0.0506 in test [9]; -1.21 (inactive) in test [10]; -1.11 in [11]; -0.155 (inactive) in test [12]. The z-score in test [13] is 0.415 (inactive); in test [15], 1.21 (inactive); in test [16], 1.2 (inactive); in [17], 0.198 (inactive); in test [18], 0.0227 (inactive); in test [19] it was 1.07. Besides, the composite z-score is -15.8 (active) in test [14] and 0.289 in [20].

On to `COc1ccc(CCNC(=O)[C@@]2(c3ccc([N+](=O)[O-])cc3)CC(=O)N(C3CCCCC3)[C@@H]2c2ccc(CO)cc2)cc1`, for which the z-score is 2.41 in test [1]; 0.414 in test [2]; 1.12 in test [3]; 0.547 in [4]; 0.841 in test [5]; 2.85 in test [6]. Moreover, the z-score in test [7] is -0.171 (inactive); in test [8], 0.562; in test [9], 0.954; in test [10] it was 1.28 (inactive); in test [11] it was 0.159; in test [12] it was -0.0229 (inactive). The z-score is -0.881 (inactive) in [13]; -0.342 (inactive) in test [15]; 1.14 (inactive) in test [16]; 0.914 (inactive) in test [17]; 0.686 (inactive) in test [18]; 0.556 in [19]. Also, the composite z-score is 0.395 (inactive) in test [14] and -0.0333 in [20].

Consider `CCCCCN1CC=CC23O[C@@H]4/C=C\CCCOC(=O)C4[C@H]2C(=O)N(C(C)CO)[C@@H]3C1=O` (stereo not given in full), for which the z-score in test [1] was 0.327; in test [2], -0.0628; in test [3] it was -0.0728; in test [4] it was 1.16; in test [5], 0.15; in test [6], 0.37. The z-score in test [7] was 0.0667 (inactive); in test [8], 1.08; in test [9], -1.13; in test [10], 0.423 (inactive); in test [11], 0.652; in [12], 0.102 (inactive). Further, the z-score in test [13] is 0.295 (inactive); in [15], 0.398 (inactive); in [16], 0.493 (inactive); in [17], 1.25 (inactive); in [18] it was 0.945 (inactive); in test [19], 0.541. Further, the composite z-score in test [14] is -0.298 (inactive); in [20] it was -0.162.

For the molecule `C[N+](C)(C)CCCC[C@@H]1NC(=O)[C@@H]2C[C@H](C(=O)NCCCCCCN)[C@H](c3cccc(OCCO)c3)N2C1=O`, the z-score in test [1] is -0.148; in [2], 1; in test [3], 0.649; in test [4], 0.651; in test [5], -0.013; in test [6] it was 0.746. In addition, the z-score was -0.17 (inactive) in test [7]; -0.711 in test [8]; 0.246 in test [9]; -0.518 (inactive) in test [10]; -0.418 in test [11]; -0.22 (inactive) in test [12]. Also, the z-score is -0.0181 (inactive) in test [13]; -0.117 (inactive) in [15]; -0.0966 (inactive) in test [16]; 0.342 (inactive) in test [17]; 0.743 (inactive) in test [18]; -1.3 in [19]. Besides, the composite z-score in [14] is 0.441 (inactive); in test [20], 0.215.

As to `Cc1ccc(S[C@]2(C(=O)O)CC(=O)N(C3CCCCC3)[C@@H]2c2ccc(CO)cc2I)cc1`, the z-score in test [1] was -0.756; in test [2] it was 0.505; in test [3], -0.561; in [4] it was -2.64; in test [5] it was -2.13; in test [6], -1.1. In addition, the z-score was -0.343 (inactive) in test [7]; -0.278 in test [8]; 0.0653 in test [9]; 0.808 (inactive) in test [10]; 0.465 in [11]; -1.67 (inactive) in [12]. The z-score in test [13] is -0.353 (inactive); in [15], -0.137 (inactive); in test [16], -0.92 (inactive); in [17] it was 0.475 (inactive); in test [18], 0.0129 (inactive); in [19], -0.74. The results for the composite z-score in test [14] and in [20] were -0.664 (inactive) and -0.0525, respectively.

For `CCCC=C(CCC)[C@@H](NS(=O)(=O)CC12CCC(CC1=O)C2(C)C)c1ccc(C(=O)OC)cc1` (stereo not given in full), the z-score was -0.672 in test [1]; -0.316 in test [2]; -0.915 in test [3]; 0.295 in test [4]; -1.06 in test [5]; -2 in test [6]. The z-score in test [7] was 0.273 (inactive); in [8], 0.7; in test [9], -1.46; in test [10], 0.252 (inactive); in test [11], 0.602; in [12], 0.484 (inactive). In addition, the z-score in test [13] is 0.16 (inactive); in [15], 0.756 (inactive); in test [16], -0.721 (inactive); in test [17], 0.0384 (inactive); in test [18] it was -0.572 (inactive); in test [19], -0.123. For the same molecule, the composite z-score in [14] is -0.929 (inactive); in test [20] it was -0.102.

On to `CC(C)c1ccc(NN2C(C(O)c3ccc(F)cc3)C=CC3C(=O)N(c4ccccc4)C(=O)C32)cc1` (stereo not given), for which the z-score was 0.394 in test [1]; -1.37 in [2]; 0.747 in [3]; -1.12 in test [4]; -1.46 in test [5]; -1.18 in [6]. Besides, the z-score in [7] is -0.382 (inactive); in test [8] it was 0.282; in [9], -0.958; in test [10], -0.12 (inactive); in [11], -0.0361; in test [12], -2.21 (inactive). For the same molecule, the z-score is -1.25 (inactive) in [13]; 1.36 (inactive) in [15]; 0.737 (inactive) in test [16]; -0.159 (inactive) in test [17]; 0.127 (inactive) in test [18]; -0.895 in test [19]. The composite z-score is 0.319 (inactive) in [14] and -0.226 in [20].

As to `CCCNC(=O)[C@@]1(C)c2ccccc2C(=O)N(c2ccc(C)cn2)[C@H]1c1ccc(CO)cc1`, the z-score in test [1] is 0.666; in test [2], 0.343; in test [3], -0.146; in [4], -0.108; in test [5] it was 0.526; in test [6], 0.204. Besides, the z-score in [7] was -0.0622 (inactive); in test [8], 0.0215; in test [9], 0.43; in [10], -0.407 (inactive); in [11], -0.112; in test [12], -0.397 (inactive). Besides, the z-score in test [13] was 0.268 (inactive); in [15], 0.484 (inactive); in [16] it was -0.306 (inactive); in test [17], -0.398 (inactive); in test [18] it was -0.586 (inactive); in [19], -0.388. Further, the composite z-score was -0.281 (inactive) in test [14] and -0.127 in [20].
